{"source": "PubChem BioAssay (EPA / NIEHS)", "key": {"[1]": {"experiment": "CCTE_Padilla_ZF_Score.Tail: CCTE's 144 Hour Post-fertilization zebrafish Assay Score for Tail Malformation, Padilla Lab (AID 2284414)", "method_in_brief": "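Tail malformations were scored at 6 dpf by two blinded assessors under a stereo microscope. Chorionated embryos had been exposed from 6-8 hpf in sealed wells of 10% Hanks' at 26 C, then rinsed free of chemical at 5 dpf.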"}, "[2]": {"experiment": "CCTE_Padilla_ZF_Score.Blood_pooling: CCTE's 144 Hour Post-fertilization zebrafish Assay Score for Blood Pooling, Padilla Lab (AID 2284415)", "method_in_brief": "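Blood pooling was scored at 6 dpf under a stereo microscope by two blinded assessors, fitted upward against DMSO. Single embryos were dosed at 6–8 hpf in 10% Hanks', kept sealed at 26C (14:10 h cycle) and rinsed at 5 dpf.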"}, "[3]": {"experiment": "CCTE_Padilla_ZF_Score.Any: CCTE's 144 Hour Post-fertilization zebrafish Assay Score for Any Mortality or Malformation, Padilla Lab (AID 2284416)", "protocol": "CCTE_Padilla_ZF_Phenotype_Score is a whole embryo, multiplexed assay using zebrafish ova exposed for 144 hours post fertilization on a 96-well plate.CCTE_Padilla_ZF_Score.Any is one of one assay component(s) measured or calculated from the CCTE_Padilla_ZF_Phenotype_Score assay. It is designed to make measurements of zebrafish development as detected with brightfield microscopy of developing zebrafish embryos.Data from the assay component CCTE_Padilla_ZF_Score.Any was analyzed into 1 assay endpoints. This assay endpoint, CCTE_Padilla_ZF_Score.Any, was analyzed in the positive analysis fitting direction relative to DMSO as the negative control and baseline of activity. Using a type of viability reporter, gain-of-signal activity can be used to understand changes in developmentals as they relate to the whole embryo. To generalize the intended target to other relatable targets, this assay endpoint is annotated to the zebrafish development intended target family, where the subfamily is embryonic morphogenesis and mortality.\nZebrafish husbandry: Wild type adult zebrafish (Danio rerio; undefined outbred stock obtained from Aquatic Research Organisms, Hampton, NH, 03842) were housed in an AAALAC-approved animal facility at 28C with a 14:10 h light: dark cycle (lights on at 08:30 h). Adult fish (2-3 females per male; density = 15-20 adults per tank) were kept in one of several 9-liter (L) flow-through colony tanks (Aquaneering Inc., San Diego, CA). All adults in a colony tank were placed in a 2 L (static) breeding tank (Aquatic Habitats, Apopka, FL) one hour prior to light onset. Typically, adults from two to three colony tanks were mated on the same day. Two hours after light onset the adults were returned to the colony tank. All embryos were gathered from each breeder tank, pooled, and placed in a 28C water bath for 2 h, followed by two washes with 0.06% bleach (v/v) in 10% Hanks' Balanced Salt Solution (13.7 mM NaCl 0.54 mM KCl, 25 uM Na2HPO4, 130 uM CaCl2 100 um MgSO4 and 420 um NaHCO3,), hereafter referred to as Hanks' solution, for 5 min in order to remove any residual bacteria or fungi. Immediately following washing, the embryos were examined, and healthy embryos were separated from dead or unfertilized eggs and moved into fresh Hanks'. Chemical exposures: Zebrafish embryos were exposed in 96-well plates. Between 6- and 8-hours post fertilization (hpf), healthy embryos (with chorions) were transferred, one embryo per well, into 96 well (0.5 mL) microtiter plates (Cell Culture-Treated, Flat-Bottom Microplate 96 well [Corning Costar, Kennebunk, ME; Cat 09-761-145]) filled with 200 uL of Hanks' solution. A random number generator was used to assign the order in which the rows of embryos were plated in 96 well plates each week. […]"}, "[4]": {"tested_on": "SRY-box transcription factor 2 (SOX2) Protein Expression, Deisenroth Lab, SOX2 (gene 6657)", "experiment": "CCTE_Deisenroth_DEVTOX-GLR_Endo_SOX2: CCTE's DevTox GLR-Endo Assay Evaluation of SRY-box transcription factor 2 (SOX2) Protein Expression, Deisenroth Lab (AID 2284412; active = hit-call score of the fitted dose curve at least 0.9, where 1 is the maximum)", "method_in_brief": "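Endpoint is percent SOX2-positive cells (SOX2+ count/total cells) minus 0.2% DMSO control, from high-content imaging of fixed, nuclear-stained RUES2-GLR cells. Dosing twice at 24 h intervals over 48 h differentiation, 1 nM–200 uM in 10 points.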"}, "[5]": {"tested_on": "SRY-box transcription factor 17 (SOX17) Protein Expression, Deisenroth Lab, SOX17 (gene 64321)", "experiment": "CCTE_Deisenroth_DEVTOX-GLR_Endo_SOX17: CCTE's DevTox GLR-Endo Assay Evaluation of SRY-box transcription factor 17 (SOX17) Protein Expression, Deisenroth Lab (AID 2284413)", "method_in_brief": "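Human RUES2-GLR cells carrying an inducible fluorescent reporter are differentiated in defined media for 48 h and dosed twice, 24 h apart. After fixation and nuclear staining, imaging yields SOX17+ cell percentage relative to 0.2% DMSO-treated differentiated cells.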"}, "[6]": {"tested_on": "Brachyury (BRA) Protein Expression, TBXT (gene 6862)", "experiment": "CCTE_Deisenroth_DEVTOX-GLR_Endo_BRA: CCTE's DevTox GLR-Endo Assay Evaluation of Brachyury (BRA) Protein Expression, Deisenroth Lab (AID 2284417)", "method_in_brief": "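RUES2-GLR pluripotent cells differentiated 48 h with two chemical exposures 24 h apart, 10-point range 1 nM - 200 uM. Percentage of BRA+ cells per total count by high-content imaging, minus 0.2% DMSO control.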"}, "[7]": {"experiment": "CCTE_Deisenroth_DEVTOX-GLR_Endo_CellCount: Viability Assessment in CCTE's DevTox GLR-Endo Assay, Deisenroth Lab (AID 2284420)", "method_in_brief": "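Nuclei counted by fluorescence microscopy as a surrogate for cell number, expressed as percent change relative to 0.2% DMSO control. Human RUES2-GLR cells, 48 h differentiation, dosed twice; 1 nM - 200 uM series.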"}, "[8]": {"tested_on": "SRY-box transcription factor 17 (SOX17) Protein Expression, Deisenroth Lab, SOX17 (gene 64321)", "experiment": "CCTE_Deisenroth_DEVTOX-GLR_Pluri_SOX17: CCTE's DevTox GLR-Pluri Assay Evaluation of SRY-box transcription factor 17 (SOX17) Protein Expression, Deisenroth Lab (AID 2284427; active = hit-call score of the fitted dose curve at least 0.9, where 1 is the maximum)", "method_in_brief": "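Readout: percent SOX17+ cells (SOX17+ count/cell count) by high-content imaging of an inducible fluorescent reporter, corrected for 0.2% DMSO solvent control. RUES2-GLR cells, 48 h differentiation, dosed twice at 24 h intervals, 1 nM - 200 uM.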"}, "[9]": {"tested_on": "SRY-box transcription factor 2 (SOX2) Protein Expression, Deisenroth Lab, SOX2 (gene 6657)", "experiment": "CCTE_Deisenroth_DEVTOX-GLR_Pluri_SOX2: CCTE's DevTox GLR-Pluri Assay Evaluation of SRY-box transcription factor 2 (SOX2) Protein Expression, Deisenroth Lab (AID 2284428)", "method_in_brief": "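RUES2-GLR (human pluripotent), 48 h post-dosing, 2 exposures q24h, 1 nM–200 uM 10-pt. Fixed, nuclear dye, high-content imaging 5 fields/well. Endpoint: % SOX2+ cells (SOX2+/total count) vs 0.2% DMSO; n≥4.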"}, "[10]": {"tested_on": "Brachyury (BRA) Protein Expression, Deisenroth Lab, TBXT (gene 6862)", "experiment": "CCTE_Deisenroth_DEVTOX-GLR_Pluri_BRA: CCTE's DevTox GLR-Pluri Assay Evaluation of Brachyury (BRA) Protein Expression, Deisenroth Lab (AID 2284429; active = hit-call score of the fitted dose curve at least 0.9, where 1 is the maximum)", "method_in_brief": "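RUES2-GLR reporter line; 48 h mesoderm differentiation; two exposures, 24 h apart; 1 nM - 200 uM, 10 points; nuclear stain, high-content imaging, 5 fields/well; endpoint = %BRA+ cells of total count minus 0.2% DMSO; n=4.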"}}, "note": "Records with an inconclusive call do not appear. The source made the active and inactive calls. The calls were made as follows, unless noted: active = hit-call score of the fitted dose curve at least 0.9, where 1 is the maximum; inactive = score below 0.9."}
{"compound": "C=CCOC(F)(C(F)(F)F)C(F)(F)F", "values": [{"measurement": "outcome", "setting": "[1]", "value": "inactive"}, {"measurement": "outcome", "setting": "[2]", "value": "inactive"}, {"measurement": "outcome", "setting": "[3]", "value": "inactive"}]}
{"compound": "COC(F)(C(F)(F)C(F)(F)F)C(F)(C(F)(F)F)C(F)(F)F", "note": "(centres undefined)", "values": [{"measurement": "outcome", "setting": "[1]", "value": "inactive"}, {"measurement": "outcome", "setting": "[2]", "value": "inactive"}, {"measurement": "outcome", "setting": "[3]", "value": "inactive"}]}
{"compound": "CC(F)(F)CC(F)(F)F", "values": [{"measurement": "outcome", "setting": "[1]", "value": "inactive"}, {"measurement": "outcome", "setting": "[2]", "value": "inactive"}, {"measurement": "outcome", "setting": "[3]", "value": "inactive"}]}
{"compound": "O=S(=O)(F)C(F)(F)C(F)(F)C(F)(F)C(F)(F)F", "values": [{"measurement": "outcome", "setting": "[1]", "value": "inactive"}, {"measurement": "outcome", "setting": "[2]", "value": "inactive"}, {"measurement": "outcome", "setting": "[3]", "value": "inactive"}]}
{"compound": "NC(=O)c1ccc(N)nc1", "values": [{"measurement": "AC50", "setting": "[4]", "value": "71.1 µM (active)"}, {"measurement": "AC50", "setting": "[5]", "value": "21 µM (active)"}, {"measurement": "AC50", "setting": "[6]", "value": "68.7 µM (active)"}, {"measurement": "AC50", "setting": "[7]", "value": "30.6 µM (active)"}, {"measurement": "outcome", "setting": "[8]", "value": "inactive"}, {"measurement": "AC50", "setting": "[9]", "value": "38.1 µM (active)"}, {"measurement": "AC50", "setting": "[10]", "value": "100 µM (active)"}]}
